Results published in PubChem BioAssay AID588335 (The Scripps Research Institute Molecular Screening Center, 2011).
The whole screen tested about 360,000 compounds, of which about 4,500 (1.2%) were called active. No stated cut-off is given here; in the data, active means inhibition above about 30%; inactive means the rest. Only a selection was taken, and actives are over-represented in it overall.

Experiment: GDH-TPI coupling enzyme inhibitors, primary screen, artefact control for M. tuberculosis FBA inhibitor project, biochemical, absorbance, full deck (AID 588335);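 further: 0% = DMSO wells and 100% = wells lacking the enzyme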
Conditions: GDH-TPI coupled enzyme counterscreen, NADH absorbance; at 4.8 µM; active compounds read high
For `O=C(NCc1ccccc1)C(c1ccccc1)N(C(=O)c1csnn1)c1ccc(F)cc1` (stereo not given), the inhibition was -1.56% (inactive).
In the case of `CN(C)/C=C1\C=C(c2ccccc2)OC1=O`, the inhibition is reported as 17.7% (inactive).
In the case of `O=c1c2ccccc2c(-c2ccccc2)nn1-c1ccccn1`, the inhibition is reported as 1.89% (inactive).
In the case of `CC(=O)c1ccc(N2CCN(C(=O)C3CCN(S(=O)(=O)c4ccc5c(c4)CC(C)N5C(=O)C4CC4)CC3)CC2)cc1` (stereo not given), the inhibition is reported as 23.5% (inactive).
With `O=C1NC(c2ccccc2)CCC1(Cl)Cl` (stereo not given) the inhibition was 3.97% (inactive).
In the case of `O=C1CN(C(=O)CN2C(=O)NC3(CCCCC3)C2=O)c2ccccc2N1`, the inhibition is reported as 7.32% (inactive).
With `O=C(Nc1ccc(C(=O)O)cc1)/C(=C/c1ccc([N+](=O)[O-])cc1)NC(=O)c1ccccc1` the inhibition was 32.9% (active).
In the case of `CCc1nnc(NS(=O)(=O)c2ccc(NC(=O)c3cccc(OC(F)(F)C(F)F)c3)cc2)s1`, the inhibition is reported as -13% (inactive).
For `COc1cc(OC)c(OC)cc1CN1CCN(C(=O)c2cccc3ccccc23)CC1`, the inhibition was 0% (inactive).
In the case of `COc1ccccc1-n1c(O)c(C=NC2CC2)c(=O)[nH]c1=O`, the inhibition is reported as -4.18% (inactive).
With `C=C1C2C[C@H](O)C(C)(C)[C@@]2(O)[C@H](O)C[C@]23C[C@@](C)(O)[C@H](CC[C@H]12)[C@H]3O` (stereo not given in full) the inhibition was 5.18% (inactive).
With `O=C1NC(=O)C(CCc2ccccc2)(c2ccccc2)N1` (stereo not given) the inhibition was 2.63% (inactive).
With `CC(C)N=C1CCCC1C(=S)SSC(=S)C1CCCC1=NC(C)C` (stereo not given) the inhibition was 32.4% (active).
With `O=c1[nH]c(/C=C\c2cccc(C(F)(F)F)c2)nc(O)c1[N+](=O)[O-]` the inhibition was 16.2% (inactive).
For `CCc1c(C)nc(N)n2c(SCC(=O)NC3CCCCC3)nnc12`, the inhibition was 0% (inactive).
With `c1ccc(-c2nnc3n2NC(c2ccc4c(c2)OCO4)S3)cc1` (stereo not given) the inhibition was 17.1% (inactive).
With `CC(=O)Nc1cccc(C(=O)OCN2C(=O)c3ccccc3C2=O)c1` the inhibition was -2.41% (inactive).
For `Cc1cc(C)nc(NS(=O)(=O)c2ccc(N/C=C\C(=O)c3cccs3)cc2)n1`, the inhibition was 10.6% (inactive).
In the case of `NC(=O)CSc1nnc(NC(=O)c2ccc(Br)o2)s1`, the inhibition is reported as 32.8% (active).
In the case of `COc1ccc(C2/C(=C(/O)c3ccc(OC(C)C)cc3)C(=O)C(=O)N2CCCN2CCOCC2)cc1` (stereo not given), the inhibition is reported as 11.5% (inactive).
In the case of `COc1ccc(/C=N/Nc2cc(N3CCOCC3)nc(C)n2)c(OC)c1`, the inhibition is reported as 68.5% (active).
For `COc1cc(NC(=O)CCNC(=O)Cn2ccc3ccccc3c2=O)cc(OC)c1OC`, the inhibition was -1.5% (inactive).
For `COc1ccccc1C(=O)NC(=S)Nc1ccc(N2CCOCC2)cc1`, the inhibition was 19.6% (inactive).
For `CC(=O)c1sc(N/N=C/c2ccc(C(C)C)cc2)nc1C`, the inhibition was 8.98% (inactive).
For `CCCCOc1ccc(N(CC(=O)NCC2CCCO2)C(=O)CCC(=O)Nc2cc(C)ccn2)cc1` (stereo not given), the inhibition was 12.4% (inactive).
In the case of `CCOC(=O)N1CCN(C(=O)Cn2cnc3ccccc3c2=O)CC1`, the inhibition is reported as 2.24% (inactive).
With `Cc1noc(NS(=O)(=O)c2ccc(N/C=C/C(=O)c3ccccc3)cc2)c1C` the inhibition was 32.3% (active).
In the case of `C[C@H](NC(=O)C1CCN(S(=O)(=O)c2ccccc2)CC1)C(=O)NCc1ccccc1`, the inhibition is reported as -5.08% (inactive).
With `Cc1nc2ccc(C(=O)N/N=C/c3ccc(O)cc3)cc2[nH]1` the inhibition was 36.4% (active).
For `CSc1ccccc1NC(=O)c1cnc2sc(C)cn2c1=O`, the inhibition was 32.6% (active).
In the case of `CC1CN/C(=C\C(=O)c2ccc(Br)cc2)C(=O)N1` (stereo not given), the inhibition is reported as 33.3% (active).
For `CC1(C)Cc2ccccc2-c2nnc(-c3cccc(O)c3)n21`, the inhibition was 3.02% (inactive).
In the case of `Cc1noc(NS(=O)(=O)c2ccc(NC(=O)C34CCC(CC3)C4)cc2)c1C`, the inhibition is reported as -6.12% (inactive).
With `O=C(COC(=O)c1ccccc1C(=O)c1ccccc1)c1ccco1` the inhibition was -5.13% (inactive).
For `CCCOc1cccc(C(=O)NCCCNC(=O)c2cccnc2)c1`, the inhibition was -5.19% (inactive).
In the case of `Cc1cc(C)n(-c2nnc(C)n2NC(=O)c2cccc(Cl)c2)n1`, the inhibition is reported as -3.66% (inactive).
For `CCCCN(C(=O)C(CCSC)N1C(=O)c2ccccc2C1=O)c1c(N)n(CCC)c(=O)[nH]c1=O` (stereo not given), the inhibition was 6.94% (inactive).
For `COc1cc(OC)cc(-c2c(-c3ccc(F)cc3)c3cc(-c4ccc5cc[nH]c5c4)ccc3n2C)c1`, the inhibition was 43.2% (active).
In the case of `Cc1cc(C)c(C)c(S(=O)(=O)N2CCN(C(=O)c3ccc4c(=O)n5c(nc4c3)CCC5)CC2)c1C`, the inhibition is reported as 5.92% (inactive).
In the case of `COc1ccc(CN2CCCCC2C)cc1OC` (stereo not given), the inhibition is reported as 7.17% (inactive).
In the case of `CN1C(c2ccc(F)cc2)=CS/C1=C(/C#N)c1nnc2n1-c1ccccc1SC2`, the inhibition is reported as 18.8% (inactive).
With `CCCc1ccc(OCc2ccc(C(=O)N/N=C/c3cccc([N+](=O)[O-])c3)o2)c(OC)c1` the inhibition was 3.73% (inactive).
For `CCN1C(=NCCc2cccnc2)N[C@@H](c2ccccc2)[C@H](C(=O)OC)[C@H]1C`, the inhibition was -8.4% (inactive).
With `COc1ccc(S(=O)(=O)N2CCCC2CNC(=O)C(=O)NC2CC2)cc1` (stereo not given) the inhibition was -18% (inactive).
With `CCCCc1cc(=O)oc2cc(C)cc(OCc3nn[nH]n3)c12` the inhibition was 22% (inactive).
With `CCOC(=O)c1sc(NC(=O)c2ccncc2)nc1C` the inhibition was 39.2% (active).
For `CCOC(=O)C1(CCOc2ccccc2)CCN(C(=O)c2cncs2)CC1`, the inhibition was 3.14% (inactive).
For `COc1ccc2sc(-c3ccccc3OC)c(-c3ccc(OCCN4CCCC4)cc3)c2c1`, the inhibition was 8.81% (inactive).
In the case of `CC(C(=O)Nc1ccc(F)c(F)c1F)N1CCCCCC1` (stereo not given), the inhibition is reported as -6.72% (inactive).
With `CCOc1cc(/C=N/NC(=O)c2c(C)nc3ccc(Cl)cn23)ccc1O` the inhibition was 52.2% (active).
For `Cc1ccc(NC(=O)C(=O)NCc2ccco2)c(C)c1`, the inhibition was 2.52% (inactive).
In the case of `Cc1c(S(=O)(=O)N2CC(C)CC(C)C2)c(=O)n(C)c(=O)n1C` (stereo not given), the inhibition is reported as -4.2% (inactive).
With `COc1cc(/C=C/C(=O)OCC(=O)NCCCc2ccccc2)ccc1O` the inhibition was 19.3% (inactive).
For `Fc1ccccc1/C=N/Nc1cc(N2CCCCC2)ncn1`, the inhibition was 18.5% (inactive).
With `Nc1nc(Nc2ccccc2)nc(NCCO)c1[N+](=O)[O-]` the inhibition was 39.5% (active).
